Experiment [1] concerns the target Bile acid receptor (Homo sapiens) (UniProt Q96RI1). Briefly: ATG_IR1_CIS: Attagene CIS-FACTORIAL HepG2 Assay for human Nuclear Receptor Subfamily 1 Group H Member 4 (NR1H4), IR1 submotif (AID 2282946). The settings on record: IR1 reporter transcription, actives raise or lower the signal. Put shortly: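 HepG2 cells transiently transfected with multiple cis-promoter-driven reporter units to measure endogenous transcription factor activity; 24 h exposure. Reporter mRNA read by RT-PCR, FAM labelling, HpaI digestion and capillary electrophoresis. Bidirectional fit versus DMSO.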

Experiment [2] is described as follows: ATG_GRE_CIS: Attagene CIS-FACTORIAL HepG2 Assay for human Glucocorticoid Response Elements (GRE) (AID 2282947). Particulars: HepG2 GRE cis-reporter, Attagene multiplex mRNA; actives raise or lower the signal. Put shortly:
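Transiently transfected HepG2 cells carrying GRE cis-reporter units (endogenous TF activity) dosed 24 h; reporter mRNA quantified by RT-PCR, 6-FAM labelling, HpaI digestion and capillary electrophoresis. Bidirectional fit versus DMSO baseline.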

A short description of experiment [3]: ATG_ISRE_CIS: Attagene CIS-FACTORIAL HepG2 Assay for human Interferon Regulatory Factor 1 (IRF1) binding to an Interferon-Stimulated Response Element (ISRE) (AID 2282948). The settings on record: HepG2 ISRE cis-reporter (Attagene), mRNA transcription readout; actives raise or lower the signal. An outline of the steps: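 Quantitation relies on labelled RT-PCR fragments separated by capillary electrophoresis. Human HepG2 cells bearing cis-promoter reporter constructs were treated 24 h; DMSO served as baseline for bidirectional fitting.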

A short description of experiment [4]: ATG_M_32_CIS: Attagene CIS-FACTORIAL HepG2 Assay for M32 Transcription Factor (Internal Marker) (AID 2282949).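 Note: background control marker of the multiplexed CIS panel rather than a real target.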 Particulars: HepG2 Attagene cis-factorial M32 reporter, mRNA; actives raise or lower the signal. Put shortly:
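Fluorescent capillary electrophoresis peaks of HpaI-digested, FAM-labelled RT-PCR reporter products give the signal. Source: transiently transfected human liver HepG2 cells, 24 h after chemical dosing; bidirectional fitting against DMSO.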

The nature of experiment [5]: ATG_M_06_CIS: Attagene CIS-FACTORIAL HepG2 Assay for M06 Transcription Factor (Internal Marker) (AID 2282950). Particulars: HepG2 Attagene CIS-FACTORIAL M06 internal marker reporter; actives raise or lower the signal. An outline of the steps:
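Internal background marker within multiplexed cis-reporter HepG2 system. Cells transiently transfected, dosed 24 h; reporter mRNA measured by RT-PCR, HpaI digestion and capillary electrophoresis. Bidirectional fit relative to DMSO.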

The target in experiment [6] is Hypoxia-inducible factor 1-alpha (Homo sapiens) (UniProt Q16665). Put plainly: ATG_HIF1a_CIS: Attagene CIS-FACTORIAL HepG2 Assay for human Hypoxia Inducible Factor 1 (HIF1A) (AID 2282951). Particulars: HepG2 Attagene cis-factorial HIF1a reporter transcription; actives raise or lower the signal. Put shortly:
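HepG2 cells transiently transfected with multiple cis-regulated reporter transcription units measure endogenous transcription factor activity. After 24 h exposure, reporter mRNA is quantified by RT-PCR with 6-FAM labelling, HpaI digestion and capillary electrophoresis. Bidirectional fitting against DMSO.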

Experiment [7] concerns the target Hepatocyte nuclear factor 6 (Homo sapiens) (UniProt Q9UBC0). Briefly: ATG_HNF6_CIS: Attagene CIS-FACTORIAL HepG2 Assay for human Hepatocyte Nuclear Factor 6 (HNF6) (AID 2282952). Particulars: HepG2 Attagene cis-factorial HNF6 reporter transcription; actives raise or lower the signal. An outline of the steps:
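HepG2 cells transiently transfected with cis-element-driven multiplexed reporter units measuring endogenous transcription factor activity. After 24 h exposure, reporter mRNA quantified by RT-PCR, FAM-labelled fragments and capillary electrophoresis; bidirectional fitting versus DMSO.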

Experiment [8] concerns the target Heat shock factor protein 1 (Homo sapiens) (UniProt Q00613). Briefly: ATG_HSE_CIS: Attagene CIS-FACTORIAL HepG2 Assay for human Heat Shock Transcription Factor 1 (HSE) (AID 2282953). Particulars: HepG2 HSE cis-reporter, Attagene RNA transcription; actives raise or lower the signal. An outline of the steps:
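HepG2 cells transfected with cis-promoter reporter units sensing endogenous transcription factor activity; reporter mRNA quantified 24 h post-dose by RT-PCR and capillary electrophoresis of 6-FAM-labelled products. Bidirectional fitting against DMSO.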

A short description of experiment [9]: ATG_MRE_CIS: Attagene CIS-FACTORIAL HepG2 Assay for human Metal Responsive Element (MRE) (AID 2282954). The settings on record: HepG2 MRE cis-reporter transcription, Attagene multiplex; actives raise or lower the signal. Put shortly: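 HepG2 cells transiently transfected with cis-element-driven reporter units; mRNA measured 24 h after dosing. Reporter transcripts quantified by RT-PCR, FAM labelling, HpaI digestion and capillary electrophoresis; bidirectional fit versus DMSO.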

A short description of experiment [10]: ATG_PBREM_CIS: Attagene CIS-FACTORIAL HepG2 Assay for human Phenobarbital-responsive Enhancer Module (PBREM) (AID 2282955). Particulars: HepG2 PBREM cis-reporter, Attagene multiplexed transcription; actives raise or lower the signal. Put shortly:
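HepG2 cells transiently transfected with multiple cis-regulated reporter units measure endogenous transcription factor activity; 24 h compound exposure. Reporter mRNA quantified by RT-PCR, fluorescent labelling, HpaI digestion and capillary electrophoresis; bidirectional fit versus DMSO.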

Experiment [11] has as its target Paired box protein Pax-6 (Homo sapiens) (UniProt P26367). Briefly: ATG_Pax6_CIS: Attagene CIS-FACTORIAL HepG2 Assay for human Paired Box 6 (PAX6) (AID 2282956). Particulars: HepG2 CIS-FACTORIAL PAX6 reporter transcription, RNA readout; actives raise or lower the signal. Put shortly:
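After twenty-four hours of chemical exposure, transfected HepG2 cells are harvested for RNA. Cis-promoter reporter transcripts are amplified, fluorescently labelled and sized by capillary electrophoresis, with gain and loss of signal scored against DMSO.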

Experiment [12] can be described thus: ATG_PXRE_CIS: Attagene CIS-FACTORIAL HepG2 Assay for human Pregnane X Receptor Element (PXRE) (AID 2282957). The settings on record: HepG2 Attagene CIS-FACTORIAL PXRE reporter, mRNA; actives raise or lower the signal. Put shortly: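 HepG2 cells transiently transfected with cis-element-driven multiplexed reporter units; after 24 h chemical exposure, reporter mRNA measured by RT-PCR, 6-FAM labelling, HpaI digestion and capillary electrophoresis. Bidirectional fitting relative to DMSO.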

The nature of experiment [13]: ATG_PPRE_CIS: Attagene CIS-FACTORIAL HepG2 Assay for human Peroxisome Proliferator-activated Response Element (PPRE) (AID 2282958). The settings on record: HepG2 PPRE cis-element reporter, Attagene transcription factor profiling; actives raise or lower the signal. Put shortly: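 HepG2 cells are transiently transfected with multiplexed cis-promoter reporter units to report endogenous PPAR activity. After 24 h dosing, reporter mRNA is read by RT-PCR and capillary electrophoresis. Fitting is bidirectional against DMSO.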

A short description of experiment [14]: ATG_Sox_CIS: Attagene CIS-FACTORIAL HepG2 Assay for human SRY-box transcription factor (SOX) (AID 2282960). The settings on record: HepG2 Attagene cis-factorial SOX reporter, mRNA; actives raise or lower the signal. An outline of the steps: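 HepG2 cells transiently transfected with multiple cis-regulated reporter units, then dosed for 24 h. Reporter mRNA quantified by RT-PCR, fluorescent labelling, HpaI digestion and capillary electrophoresis; bidirectional fit versus DMSO.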

The target of experiment [15] is Transcription factor Sp1 (Homo sapiens) (UniProt P08047). Put plainly: ATG_Sp1_CIS: Attagene CIS-FACTORIAL HepG2 Assay for human Specificity Protein 1 (Sp1) (AID 2282961). The settings on record: HepG2 Sp1 cis-reporter transcription, actives raise or lower the signal. Put shortly: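 HepG2 cells transiently transfected with multiplexed cis-regulated reporter constructs, chemical exposure 24 h. Reporter mRNA quantified by RT-PCR with capillary electrophoresis; bidirectional fit relative to DMSO.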

The nature of experiment [16]: ATG_SREBP_CIS: Attagene CIS-FACTORIAL HepG2 Assay for human Sterol Regulatory Element Binding (SREBP) (AID 2282962). Particulars: HepG2 Attagene cis-factorial SREBP reporter, mRNA; actives raise or lower the signal. Put shortly:
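Twenty-four hours after chemical dosing of transfected HepG2 cultures, reporter RNA was converted to cDNA, amplified, end-labelled with 6-FAM and resolved by capillary electrophoresis. Responses were fitted relative to DMSO.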

Experiment [17] deals with Signal transducer and activator of transcription 3 (Homo sapiens) (UniProt P40763). Briefly: ATG_STAT3_CIS: Attagene CIS-FACTORIAL HepG2 Assay for human Signal Transducer and Activator of Transcription 3 (STAT3) (AID 2282963). Particulars: HepG2, Attagene cis-factorial STAT3 reporter transcription; actives raise or lower the signal. An outline of the steps: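 HepG2 cells transiently transfected with multiple cis-element-driven reporter units report endogenous transcription factor activity. After 24 h compound exposure, reporter mRNA is measured by RT-PCR, 6-FAM labelling, HpaI digestion and capillary electrophoresis. Fitted bidirectionally versus DMSO.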

A short description of experiment [18]: ATG_TA_CIS: Attagene CIS-FACTORIAL HepG2 Assay for human TA Basal Promoter (AID 2282964). The settings on record: HepG2 Attagene CIS-factorial TA basal promoter reporter; actives raise or lower the signal. Put shortly:
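HepG2 cells transiently transfected with multiple reporter units under cis promoter elements, reporting endogenous transcription factor activity; this endpoint tracks the TA basal promoter as background control. Reporter mRNA after 24 h dosing measured by RT-PCR/capillary electrophoresis; bidirectional fits versus DMSO.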

Experiment [19] can be described thus: ATG_TCF_b_cat_CIS: Attagene CIS-FACTORIAL HepG2 Assay for human T-Cell-Factor with beta-catenin (TCF/b-cat) (AID 2282965). The settings on record: HepG2 TCF/beta-catenin cis-reporter transcription, actives raise or lower the signal. An outline of the steps:
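HepG2, transient MRTU transfection, cis-element-driven reporters (endogenous TFs). 24 h compound exposure. Readout: reporter mRNA by RT-PCR + 6-FAM primer extension, HpaI digest, capillary electrophoresis. Gain/loss fit vs DMSO baseline.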

Experiment [20] is described as follows: ATG_RORE_CIS: Attagene CIS-FACTORIAL HepG2 Assay for human RAR-related Orphan Receptor Element (RORE) (AID 2282959). The settings on record: HepG2 Attagene cis-factorial RORE reporter, mRNA; actives raise or lower the signal. An outline of the steps:
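HepG2 cells carrying transiently transfected cis-regulated reporter units; RORE-driven reporter mRNA quantified 24 h post-dosing by RT-PCR, 6-FAM primer extension, HpaI digestion and capillary electrophoresis. Bidirectional fit versus DMSO.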

Data on 6 compounds can be found in PubChem BioAssay (EPA / NIEHS).

The source made the active and inactive calls. Rule for the calls: active = hit-call score of the fitted dose curve at least 0.9, where 1 is the maximum; inactive = score below 0.9.

Sequence of Heat shock factor protein 1 (Homo sapiens) (Q00613 whole entry, looked up): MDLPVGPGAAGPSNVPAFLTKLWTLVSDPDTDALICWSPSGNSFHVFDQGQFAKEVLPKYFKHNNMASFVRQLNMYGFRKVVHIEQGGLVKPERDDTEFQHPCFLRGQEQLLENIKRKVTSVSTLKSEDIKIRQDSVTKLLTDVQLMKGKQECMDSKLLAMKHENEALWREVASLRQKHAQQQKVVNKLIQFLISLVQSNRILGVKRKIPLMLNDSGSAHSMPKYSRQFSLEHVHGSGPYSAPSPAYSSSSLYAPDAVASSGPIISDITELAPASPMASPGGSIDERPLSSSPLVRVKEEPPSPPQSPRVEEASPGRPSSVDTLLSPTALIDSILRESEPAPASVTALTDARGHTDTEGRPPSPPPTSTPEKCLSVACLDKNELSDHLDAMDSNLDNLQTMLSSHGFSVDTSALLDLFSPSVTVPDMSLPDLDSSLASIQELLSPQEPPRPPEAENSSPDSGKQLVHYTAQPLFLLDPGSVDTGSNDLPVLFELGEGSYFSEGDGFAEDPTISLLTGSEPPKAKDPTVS
Sequence of Signal transducer and activator of transcription 3 (Homo sapiens) (P40763 whole entry, looked up): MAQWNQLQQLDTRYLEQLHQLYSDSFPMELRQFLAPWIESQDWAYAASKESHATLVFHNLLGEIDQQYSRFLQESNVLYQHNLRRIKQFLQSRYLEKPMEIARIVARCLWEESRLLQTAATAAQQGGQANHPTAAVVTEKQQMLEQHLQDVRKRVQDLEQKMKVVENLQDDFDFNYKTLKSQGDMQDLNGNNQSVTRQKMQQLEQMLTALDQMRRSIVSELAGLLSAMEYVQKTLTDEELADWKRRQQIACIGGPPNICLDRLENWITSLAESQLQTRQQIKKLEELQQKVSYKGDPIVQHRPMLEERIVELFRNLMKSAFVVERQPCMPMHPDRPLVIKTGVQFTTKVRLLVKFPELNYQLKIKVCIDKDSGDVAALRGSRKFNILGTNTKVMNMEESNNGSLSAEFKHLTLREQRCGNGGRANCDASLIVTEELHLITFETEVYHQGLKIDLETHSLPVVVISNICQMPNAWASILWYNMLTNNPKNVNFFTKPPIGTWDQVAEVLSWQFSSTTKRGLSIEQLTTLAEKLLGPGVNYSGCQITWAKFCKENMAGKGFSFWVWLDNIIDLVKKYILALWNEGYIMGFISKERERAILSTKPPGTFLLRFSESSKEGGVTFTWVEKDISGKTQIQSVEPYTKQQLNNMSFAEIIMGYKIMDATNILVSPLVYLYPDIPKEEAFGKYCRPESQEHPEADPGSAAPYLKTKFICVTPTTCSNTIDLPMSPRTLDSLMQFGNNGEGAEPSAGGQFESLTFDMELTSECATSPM
Sequence of Paired box protein Pax-6 (Homo sapiens) (P26367 whole entry, looked up): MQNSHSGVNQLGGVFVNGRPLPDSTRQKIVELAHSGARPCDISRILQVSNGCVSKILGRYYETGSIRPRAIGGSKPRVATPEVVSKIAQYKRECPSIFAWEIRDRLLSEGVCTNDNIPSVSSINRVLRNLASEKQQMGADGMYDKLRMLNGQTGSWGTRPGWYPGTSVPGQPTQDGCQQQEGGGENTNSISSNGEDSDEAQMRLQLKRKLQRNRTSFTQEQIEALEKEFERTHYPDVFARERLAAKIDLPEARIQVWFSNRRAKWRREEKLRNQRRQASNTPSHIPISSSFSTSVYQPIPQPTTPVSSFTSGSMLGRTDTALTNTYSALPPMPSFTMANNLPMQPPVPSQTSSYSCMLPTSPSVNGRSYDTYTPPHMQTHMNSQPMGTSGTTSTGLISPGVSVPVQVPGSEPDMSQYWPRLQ
Sequence of Transcription factor Sp1 (Homo sapiens) (P08047 whole entry, looked up): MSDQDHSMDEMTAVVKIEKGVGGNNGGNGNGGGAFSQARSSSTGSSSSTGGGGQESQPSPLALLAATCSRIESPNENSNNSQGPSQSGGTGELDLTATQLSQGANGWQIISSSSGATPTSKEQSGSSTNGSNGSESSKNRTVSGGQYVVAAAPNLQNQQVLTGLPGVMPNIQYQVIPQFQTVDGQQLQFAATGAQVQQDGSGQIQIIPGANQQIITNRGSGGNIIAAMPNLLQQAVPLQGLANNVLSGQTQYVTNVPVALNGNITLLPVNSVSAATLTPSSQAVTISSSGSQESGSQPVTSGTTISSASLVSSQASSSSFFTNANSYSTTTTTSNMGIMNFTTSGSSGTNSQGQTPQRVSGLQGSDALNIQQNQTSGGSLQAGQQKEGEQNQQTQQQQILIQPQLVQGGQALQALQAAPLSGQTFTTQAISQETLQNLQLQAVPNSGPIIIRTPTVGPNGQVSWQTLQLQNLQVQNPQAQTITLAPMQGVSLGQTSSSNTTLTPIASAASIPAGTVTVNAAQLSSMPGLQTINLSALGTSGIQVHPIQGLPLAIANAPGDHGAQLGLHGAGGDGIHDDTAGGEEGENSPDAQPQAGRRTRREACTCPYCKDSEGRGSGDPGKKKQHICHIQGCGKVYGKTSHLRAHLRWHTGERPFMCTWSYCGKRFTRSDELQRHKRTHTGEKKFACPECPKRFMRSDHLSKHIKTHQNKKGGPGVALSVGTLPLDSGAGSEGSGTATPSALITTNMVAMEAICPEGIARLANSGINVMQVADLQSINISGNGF
Sequence of Hepatocyte nuclear factor 6 (Homo sapiens) (Q9UBC0 whole entry, looked up, the tested form may be a part): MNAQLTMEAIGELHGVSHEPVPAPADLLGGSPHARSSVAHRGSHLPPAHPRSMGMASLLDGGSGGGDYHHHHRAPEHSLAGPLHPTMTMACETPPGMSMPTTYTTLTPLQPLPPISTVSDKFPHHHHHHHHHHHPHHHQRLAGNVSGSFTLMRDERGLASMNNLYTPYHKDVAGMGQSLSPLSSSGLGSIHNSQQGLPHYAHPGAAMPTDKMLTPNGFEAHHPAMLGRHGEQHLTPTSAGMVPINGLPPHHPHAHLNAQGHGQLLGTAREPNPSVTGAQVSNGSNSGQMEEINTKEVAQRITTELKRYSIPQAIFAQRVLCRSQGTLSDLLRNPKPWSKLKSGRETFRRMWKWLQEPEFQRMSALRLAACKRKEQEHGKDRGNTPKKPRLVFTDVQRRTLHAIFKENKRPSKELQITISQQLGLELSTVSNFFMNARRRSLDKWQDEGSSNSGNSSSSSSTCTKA
Sequence of Bile acid receptor (Homo sapiens) (Q96RI1 whole entry, looked up): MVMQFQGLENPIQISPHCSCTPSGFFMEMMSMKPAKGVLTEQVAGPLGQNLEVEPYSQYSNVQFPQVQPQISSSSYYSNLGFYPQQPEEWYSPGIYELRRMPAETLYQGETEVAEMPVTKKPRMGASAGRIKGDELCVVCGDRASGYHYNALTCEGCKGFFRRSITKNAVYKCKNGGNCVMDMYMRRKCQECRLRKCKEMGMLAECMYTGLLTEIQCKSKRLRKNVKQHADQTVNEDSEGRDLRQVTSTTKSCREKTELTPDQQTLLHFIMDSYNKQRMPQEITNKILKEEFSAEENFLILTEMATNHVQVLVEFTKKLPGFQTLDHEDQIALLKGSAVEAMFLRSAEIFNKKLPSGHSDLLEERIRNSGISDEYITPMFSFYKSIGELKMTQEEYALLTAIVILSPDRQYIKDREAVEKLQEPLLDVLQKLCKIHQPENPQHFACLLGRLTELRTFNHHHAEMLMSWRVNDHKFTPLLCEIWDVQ
Sequence of Hypoxia-inducible factor 1-alpha (Homo sapiens) (Q16665 whole entry, looked up): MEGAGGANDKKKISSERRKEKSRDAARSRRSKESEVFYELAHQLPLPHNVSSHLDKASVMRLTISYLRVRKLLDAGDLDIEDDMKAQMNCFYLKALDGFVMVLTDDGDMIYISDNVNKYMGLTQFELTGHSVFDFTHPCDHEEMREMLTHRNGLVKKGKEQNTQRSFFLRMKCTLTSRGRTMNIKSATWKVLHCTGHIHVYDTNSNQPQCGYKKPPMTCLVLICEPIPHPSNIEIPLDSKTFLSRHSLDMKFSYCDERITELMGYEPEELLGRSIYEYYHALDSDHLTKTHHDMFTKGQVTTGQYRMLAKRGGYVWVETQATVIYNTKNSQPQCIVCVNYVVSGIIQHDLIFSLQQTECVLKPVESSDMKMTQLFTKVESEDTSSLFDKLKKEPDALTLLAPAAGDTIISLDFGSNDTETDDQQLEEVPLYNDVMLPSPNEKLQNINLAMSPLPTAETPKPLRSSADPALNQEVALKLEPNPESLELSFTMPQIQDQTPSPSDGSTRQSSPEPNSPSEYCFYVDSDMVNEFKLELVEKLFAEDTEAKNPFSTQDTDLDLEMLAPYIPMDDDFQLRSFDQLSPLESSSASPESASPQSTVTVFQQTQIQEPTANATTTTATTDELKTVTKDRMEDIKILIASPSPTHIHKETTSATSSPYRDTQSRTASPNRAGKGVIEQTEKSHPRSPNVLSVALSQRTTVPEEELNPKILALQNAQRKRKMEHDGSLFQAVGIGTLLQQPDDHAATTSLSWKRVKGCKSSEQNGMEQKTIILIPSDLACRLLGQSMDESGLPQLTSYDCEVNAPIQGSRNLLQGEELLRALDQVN

Regarding `CCCC(C)CCC(C)=O` (stereo unspecified), the compound was called inactive in experiment [1], in experiment [2], in [3], in experiment [4], in [5] and in experiment [6]. In addition, the outcome in experiment [7], in experiment [8], in experiment [9], in experiment [10], in experiment [11] and in experiment [12] was inactive. Moreover, the compound was called inactive in experiment [13], in experiment [14], in experiment [15], in [16], in [17] and in experiment [18]. In addition, the result in experiment [19] was inactive.

Broadly, the AC50 is the concentration giving half of the maximal activity seen. With `O=C(c1ccc(O)cc1)c1ccc(O)cc1O`, the result in [1], in experiment [2], in experiment [3], in experiment [4], in [5] and in [6] was inactive. Further, the result in experiment [7], in [8], in experiment [9], in experiment [10], in experiment [11] and in [20] was inactive. Also, the compound was called inactive in [15], in experiment [18] and in experiment [19]. The half-maximal activity concentration (AC50) is 35.8 µM (active) in [12] and 100 µM (active) in [13].

On to `O=S(=O)(O)c1cc(S(=O)(=O)O)c2ccc3c(S(=O)(=O)O)cc(S(=O)(=O)O)c4ccc1c2c43`, for which the call in [1], in experiment [2], in experiment [3], in [4], in experiment [5] and in experiment [6] was inactive. Further, the compound was classed as inactive in [7], in experiment [8], in experiment [9], in experiment [11], in [12] and in experiment [13]. In addition, the outcome in experiment [20], in experiment [14], in experiment [15], in [17], in experiment [18] and in [19] was inactive.

Regarding `C[Si](C)(C)O[Si](O)(O)O`, the result in experiment [1], in [2], in [3], in [4], in experiment [5] and in experiment [6] was inactive. The call in [7], in [8], in experiment [9], in experiment [11], in experiment [13] and in [20] was inactive. The outcome in experiment [14], in experiment [15], in experiment [16], in [17], in [18] and in experiment [19] was inactive. For the same compound, the half-maximal activity concentration (AC50) in experiment [12] is 26.9 µM (active).

In the case of `Cc1cc(O)c(Cl)c(C)c1Cl`, the call in experiment [1], in experiment [2], in experiment [3], in experiment [4], in [5] and in [6] was inactive. Further, the compound was classed as inactive in experiment [7], in [8], in experiment [9], in [10], in experiment [11] and in experiment [20]. Moreover, the compound was called inactive in [14], in [15], in experiment [16], in [17], in [18] and in experiment [19]. Also, the AC50 in [12] was 15.1 µM (active).

As for `C#CC1(O)CC[C@H]2[C@@H]3CCC4=CCCC[C@@H]4[C@H]3CC[C@@]21C` (stereo partly specified), the half-maximal activity concentration (AC50) was 0.849 µM (active) in experiment [1]; 55.3 µM (active) in [7]; 2.58 µM (active) in experiment [12]; 33.4 µM (active) in experiment [13]; 41.7 µM (active) in experiment [20]; 27.4 µM (active) in [16]. Further, the AC50 was 16.7 µM (active) in experiment [18] and 33.4 µM (active) in experiment [19]. Also, the outcome in [2], in [3], in [4], in [5], in experiment [6] and in [8] was inactive. The compound was classed as inactive in [9], in experiment [11], in [14], in experiment [15] and in experiment [17].
